“And” between values parts separate entries of the source, which are not always exact repeats. Identical values can stand only once. This is part of a sample that, as a whole, favours compounds with a hit. Of some 83,000 tested, about 20% had one in any assay.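 The endpoint reported here, percent growth, reads 100 for growth as untreated, 0 for no net growth and -100 for all cells dead.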 The source made the active and inactive calls.
Each compound was assayed on SK-MEL-2 melanoma (assay: NCI-60 one-dose screen, 48 h (100 = growth as untreated, 0 = no growth, -100 = all killed)). Conditions: 10 µM.
Method: Growth inhibition of the SK-MEL-2 human tumor cell line is measured as a screen for anti-cancer activity. Cells are grown in 96 well plates and exposed to the test compound for 48 hours. Compounds are tested at a single concentration, which is 10^-5 M for most compounds. The reported endpoint is percent growth (GI% or GIPRCNT), where numbers from 0 - 100% represent growth inhibition, and numbers from -100% - 0 represent cell death. For example, a value of 40 represents 60% growth inhibition. A value of 0 means no net growth occurred over the course of the experiment. A value of -40 indicates 40% of cells at the beginning of the experiment died by the end of the experiment. A value of -100 means all cells are dead at the end of the experiment.
NCI-60 Human Tumor Cell Lines Screen was performed using the standard one-dose NCI protocol, which is described in more detail at https://dtp.cancer.gov/discovery_development/nci-60/default.htm.
Compounds with GIPRCNT values below 10 were considered active. Activity score was based on GIPRCNT using the following formula: […]
Score is 0 for GIPRCNT values of 100 or above, 50 for GIPRCNT values of 0, and 100 for GIPRCNT values of -100.
In the case of `COc1ccc(-c2cscc2N)cc1`, the growth is reported as 95.1% (inactive).
`O=C(Nc1cccc(Br)c1)Oc1cccc2cccnc12` was tested, and the growth was 85.8% (inactive).
In the case of `CN(C)C(=O)c1ccc(SC(=S)NCc2ccccc2)cc1`, the growth is reported as 114% (inactive).

Same assay, conditions: 10 µM unless noted
`O=C1C2=C(Nc3cc([N+](=O)[O-])ccc3N2)OC1c1c2ccccc2cc2ccccc12` (stereo not given) was tested, and the growth was 87.4% (inactive).
In the case of `COc1cc(/C=C/C(C)=O)ccc1O`, the growth is reported as 105% (inactive).
For `CN(C)c1ccc(N=Nc2cccc3ccccc23)cc1`, the growth was 100% (inactive).
For `CCOC(=O)/C=C/c1ccc([N+](=O)[O-])o1`, the growth was 85.3% (inactive).
`Oc1ccc(/C=N/NC(=S)Nc2ccccc2)nc1` was tested, and the growth was 11.8% (inactive).
With `NC(=S)N/N=C\c1nccc2c(C(F)(F)C(F)(F)C(F)(F)F)cccc12` the growth was 7.18% (active).
With `Cc1ccc2c(ccc3c[n+]4c5ccccc5ccc4n32)c1` the growth was -19.8% (active).
`CCOC(=O)c1c(C)[nH]c(CO)c1C` was tested, and the growth was 101% (inactive).
With `CC(=Nc1ccc(N(C)C)cc1)c1ccccc1` the growth was 78.4% (inactive).
For `CCCCCCCCCCCCCCCCOP(=O)([O-])OCC[N+](C)(C)C`, the growth was 56.8% (inactive).
With `CCCCCC(CCCCC)C(=O)O` the growth was 99.2% (inactive).
With `C1=C(c2ccccc2)C(c2ccc(OCCN3CCCCC3)cc2)Oc2ccccc21` (stereo not given) the growth was 77.3% (inactive).
`S=C(NCCNC(=S)[S][Sn]([c]1ccccc1)([c]1ccccc1)[c]1ccccc1)[S][Sn]([c]1ccccc1)([c]1ccccc1)[c]1ccccc1` was tested, and the growth was -93.1% (active).
In the case of `CCCCCCC(C)c1ccccc1O` (stereo not given) (tested in a mixture with another compound), the growth is reported as 123% (inactive).
For `O[C@H]1[C@H]2c3cc4c(cc3CN3CCC(=C[C@@H]1O)[C@H]23)OCO4`, the growth was 24.5% (inactive).
With `O=C1c2ccccc2C(=O)N1c1ccccc1` the growth was 128% (inactive).
With `Cc1ccnc(NC(c2ccccc2)c2ccc3cccnc3c2O)c1` (stereo not given) the growth was 50.4% (inactive).
For `CCC(c1cccc(O)c1)C(CC)c1cccc(O)c1` (stereo not given), the growth was 71.8% (inactive).
With `CN(C)c1ccc(C(=C2C=CC(=[N+](C)C)C=C2)c2ccc(N(C)C)cc2)cc1` (tested in a mixture with another compound) the growth was -66.9% (active).
`CCOc1ccc(-c2nc3ccc(-c4nc5ccc(N6CCN(C)CC6)cc5[nH]4)cc3[nH]2)cc1` was tested, and the growth was 4.1% (active).
In the case of `O=C1C=CC(=O)N1C1c2ccccc2-c2ccccc21`, the growth is reported as 100% (inactive).
`O=C(/C=C/C=C/c1ccccc1)c1ccco1` was tested, and the growth was 103% (inactive).
With `O=[N+]([O-])c1ccc(N=Nc2ccc(O)cc2O)cc1` the growth was 43.1% (inactive).
With `O=C1c2cccnc2-c2nccc3c2c1nc1cc(Br)ccc13` the growth was 16.8% (inactive) and -59% (active).
With `CN(C)c1ccc(/C=N/N=C(\C#N)[S][Sn]([Cl])([c]2ccccc2)[c]2ccccc2)cc1` the growth was 40.3% (inactive).
`Cc1ccc(N=C=C(c2ccccc2)c2ccccc2)cc1` was tested, and the growth was 97.5% (inactive).
For `C/C=C1\SC(=S)NC1=O`, the growth was 111% (inactive).
For `O=C(/C=C/c1cccc(Cl)c1)c1ccccc1`, the growth was 109% (inactive) and 100% (inactive).
For `C[n+]1c(/C=C/c2ccc([N+](=O)[O-])cc2)ccc2ccccc21`, the growth was 103% (inactive).
`COC(=O)c1nc(=S)[nH]c(C(=O)OC)c1C(=O)c1ccccn1` was tested, and the growth was 24.9% (inactive).
`Nc1nc(N)c2c(ccc3c2ccn3Cc2cccc([N+](=O)[O-])c2)n1` was tested, and the growth was -92% (active).
`O=[N+]([O-])c1ccc2c(N=Nc3ccc4ccccc4c3O)c(O)cc(S(=O)(=O)O)c2c1` was tested, and the growth was 102% (inactive).
With `OC(CNc1ccnc2cc(Cl)ccc12)CNc1ccnc2cc(Cl)ccc12` the growth was 104% (inactive).
`O=C(O)c1ccc2c3c(ncnc13)-c1ccccc1C2=O` was tested, and the growth was 88.4% (inactive).

Same assay, conditions: 100 µM
With `COc1ccc(-c2cscc2N)cc1` the growth was 24.6% (inactive).
For `O=C(Nc1cccc(Br)c1)Oc1cccc2cccnc12`, the growth was 9.32% (active).
For `CN(C)C(=O)c1ccc(SC(=S)NCc2ccccc2)cc1`, the growth was 4.25% (active).
